This excerpt belongs to a sample that is enriched for hits.
DUX4 inh: inhibitors of DUX4-driven ZSCAN4 reporter expression, primary screen, 293T cells, Gaussia and Italica luciferase; 293T-iDUX4 ZSCAN4-Gaussia luciferase reporter, 24 h; hits give low values; activity change, negative = inhibition, % (no concentration beside the values); 0.8% of 37,000 active;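 active = mean inhibition of at least 10% in the main channel, exceeding the control channel by a set limit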;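 note: 0% = median of neutral control wells and -100% = median of positive control wells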
* = called active by the depositor; ! = a repeat was not active.

What do the screens show for `Cc1ccc(S(=O)(=O)N2C[C@@H]3N[C@H](C2)C3c2ccc(-c3cccc(C#N)c3)cc2)cc1` (stereo partly drawn)?
DUX4 inh: -43.2*!

Results for COc1ccc(S(=O)(=O)N2[C@@H]3CNC[C@H]2C3c2ccc(-c3cccc(OC)c3)cc2)cc1 (stereo partly drawn) ?
DUX4 inh: 10.5

Results for COc1cccc(-c2ccc(C3[C@@H]4CN(C(=O)C5CCOCC5)C[C@H]3N4)cc2)c1 (stereo partly drawn) ?
DUX4 inh: 12.9

How did COc1ccc(NC(=O)Nc2ccc3c(c2)[C@H]2C[C@H](CC(=O)NCc4ccccn4)O[C@H](CO)[C@H]2O3)cc1 do in these assays?
DUX4 inh: -2.5

How did CC(C)NC(=O)N[C@H]1C=C[C@@H](CC(=O)NCCCN(C)C)O[C@@H]1CO do in these assays?
DUX4 inh: 4.9

How did CCCC#Cc1ccc([C@H]2[C@H]3CN(C(=O)c4ccc(F)cc4)CC(=O)N3[C@H]2CO)cc1 do in these assays?
DUX4 inh: 11.0

Results for COc1ccccc1CN1CC[C@@H]2[C@H](CO)Nc3ccc(C#Cc4ccccc4)cc3[C@@H]21 ?
DUX4 inh: -8.3

What do the screens show for `Cc1ccccc1S(=O)(=O)N1C[C@@H](O)COC[C@@H]2O[C@@H](CC(=O)O)CC[C@H]21`?
DUX4 inh: 12.2

Results for O=C(C1CC1)N1CC2(C1)[C@@H](c1ccccc1)[C@@H](CO)N2Cc1ccccc1F ?
DUX4 inh: -1.6

What do the screens show for `CCC(=O)N1CC2(C1)[C@H](c1ccccc1)[C@@H](CO)N2C(=O)NC(C)C`?
DUX4 inh: 5.4

What do the screens show for `CN(C)C(=O)c1cccc(-c2ccc(C3[C@H]4CNC[C@@H]3N4S(=O)(=O)c3ccc(Cl)cc3)cc2)c1` (stereo partly drawn)?
DUX4 inh: 15.6

What do the screens show for `C[C@@H]1COCc2cn(nn2)CC[C@@H](Cc2ccccc2)C(=O)N1`?
DUX4 inh: 3.3

Results for C[C@H](CO)N1C[C@H](C)[C@@H](CN(C)C(=O)Nc2ccc3c(c2)OCO3)OCc2ccccc2-c2ccccc2C1=O ?
DUX4 inh: 20.2

How did CO[C@H]1CN(C)C(=O)c2cc(NC(=O)c3cnccn3)ccc2OC[C@H](C)N(CCc2ccccc2)C[C@H]1C do in these assays?
DUX4 inh: 0.1

Results for O=C(C1CC1)N1CCCCN2[C@H](CO)[C@@H](c3ccc(-c4cccc(F)c4)cc3)[C@H]2C1 ?
DUX4 inh: -0.4

How did CC(C)CC#Cc1ccc([C@H]2[C@@H](CO)N3CCCCN(S(=O)(=O)Cc4ccccc4)C[C@H]23)cc1 do in these assays?
DUX4 inh: -14.2*

How did COc1ccc2c3c(n(C)c2c1)[C@@H](CO)N(C(=O)c1ccc(F)cc1)CC31CCN(CC2CC2)CC1 do in these assays?
DUX4 inh: 1.7

How did COc1cccc(-c2ccc(C3[C@@H]4CN(S(=O)(=O)c5ccccc5F)C[C@H]3N4)cc2)c1 (stereo partly drawn) do in these assays?
DUX4 inh: -6.9

What do the screens show for `COc1ccc2c3c(n(C)c2c1)[C@@H](CO)N(C(=O)NC1CCCC1)CC31CN(C)C1`?
DUX4 inh: 7.2

What do the screens show for `N#Cc1cccc(-c2ccc(C3[C@@H]4CN(Cc5cocn5)C[C@H]3N4)cc2)c1` (stereo partly drawn)?
DUX4 inh: 5.1

Results for Cc1ccc(S(=O)(=O)N2[C@@H]3CNC[C@H]2C3c2ccc(-c3cccnc3)cc2)cc1 (stereo partly drawn) ?
DUX4 inh: -0.5

What do the screens show for `C[C@@H]1CN([C@@H](C)CO)C(=O)c2c(c3ccccc3n2C)-c2ccccc2CO[C@H]1CN(C)Cc1ccncc1`?
DUX4 inh: -6.3

How did COCC(=O)Nc1ccc2c(c1)C(=O)N(C)C[C@H](OC)[C@H](C)CN(Cc1cccc(F)c1)[C@@H](C)CO2 do in these assays?
DUX4 inh: 3.1

How did O=C(c1cccc(F)c1)N1CCCCN2[C@H](C1)[C@@H](c1ccc(/C=C/c3ccccc3)cc1)[C@@H]2CO do in these assays?
DUX4 inh: -41.1*

What do the screens show for `COc1cccc(-c2ccc(C3[C@H]4CNC[C@@H]3N4S(=O)(=O)Cc3ccccc3)cc2)c1` (stereo partly drawn)?
DUX4 inh: 3.8

Results for CC(=O)N1CC2(C1)[C@H](c1ccc(-c3ccc(C#N)cc3)cc1)[C@H](CO)N2C(C)=O ?
DUX4 inh: 7.9

How did O=C(C[C@H]1C[C@H]2c3cc(NC(=O)Cc4ccncc4)ccc3O[C@H]2[C@H](CO)O1)NCCc1ccccc1 do in these assays?
DUX4 inh: -21.4*

What do the screens show for `COc1ccc2c3c([nH]c2c1)[C@@H](CO)N(C(=O)Nc1ccc(F)cc1)CC31CN(C(=O)Nc2c(C)noc2C)C1`?
DUX4 inh: 23.4

Results for COc1ccc(C#Cc2ccc([C@@H]3[C@@H](CO)N4CCCCN(Cc5ccccc5F)C[C@@H]34)cc2)cc1 ?
DUX4 inh: -29.9*

Results for C[C@H](NC(=O)[C@@H]1[C@@H](CO)[C@@H]2Cn3c(ccc(-c4ccccc4)c3=O)[C@H]1N2C)c1ccccc1 ?
DUX4 inh: 10.2

How did C[C@@H]1CN([C@@H](C)CO)C(=O)c2c(c3ccccc3n2C)-c2ccccc2CO[C@@H]1CN(C)Cc1ccc(O)cc1 do in these assays?
DUX4 inh: -9.0

How did OC[C@@H]1[C@H](c2ccc(C#Cc3ccccc3)cc2)[C@H]2CN(Cc3cncnc3)CCCCN12 do in these assays?
DUX4 inh: -8.8

How did COc1ccc(C#Cc2ccc([C@H]3[C@H](CO)N4CCCCN(Cc5ccccc5F)C[C@@H]34)cc2)cc1 do in these assays?
DUX4 inh: -21.2*

How did c1cncc(-c2ccc(C3[C@@H]4CN(Cc5ccc6c(c5)OCO6)C[C@H]3N4)cc2)c1 (stereo partly drawn) do in these assays?
DUX4 inh: -34.0*!

What do the screens show for `O=C(C[C@H]1C[C@H]2c3cc(NC(=O)Cc4ccncc4)ccc3O[C@H]2[C@@H](CO)O1)NCCc1ccccc1`?
DUX4 inh: -8.0

What do the screens show for `C[C@@H]1CN([C@H](C)CO)C(=O)c2ccccc2-c2ccccc2CO[C@@H]1CN(C)Cc1ccc(C(=O)O)cc1`?
DUX4 inh: 3.1

Results for O=S(=O)(c1cccs1)N1CCCCN2[C@@H](CO)[C@H](c3ccc(Br)cc3)[C@@H]2C1 ?
DUX4 inh: -14.0*

How did CN(C)C(=O)c1cccc(-c2ccc(C3[C@H]4CNC[C@@H]3N4Cc3ccc4c(c3)OCO4)cc2)c1 (stereo partly drawn) do in these assays?
DUX4 inh: 7.8

Results for CN(C)C(=O)c1cccc(-c2ccc(C3[C@@H]4CN(C(=O)Cc5ccccc5)C[C@H]3N4)cc2)c1 (stereo partly drawn) ?
DUX4 inh: 9.2

What do the screens show for `CN(C)C(=O)c1ccc(-c2ccc(C3[C@@H]4CN(C(=O)Cc5ccncc5)C[C@H]3N4)cc2)cc1` (stereo partly drawn)?
DUX4 inh: 16.3

How did O=C(c1ccc(F)cc1)N1CC[C@@H]2[C@H]1c1cc(-c3ccccc3F)ccc1N[C@@H]2CO do in these assays?
DUX4 inh: 18.8

Results for C(=C\c1ccc(C2[C@@H]3CN(Cc4cccnc4)C[C@H]2N3)cc1)/c1ccccc1 (stereo partly drawn) ?
DUX4 inh: -45.4*!

How did O=C1CCC(=O)N[C@@H](c2ccccc2)C/C=C\CCN1 do in these assays?
DUX4 inh: -1.3

Source: PubChem BioAssay
